We go through 109 sequences from paper PMC4242493, “Sequence specificity incompletely defines the genome-wide occupancy of Myc”.

The full ranking holds about 33,000 sequences; the median of “normalized occupancy” is about 0.075, and the highest 2% start at about 0.095. The sample as a whole holds a higher share of the highest values than the screen did.

Chain of MaxL homodimer (P61244 whole entry): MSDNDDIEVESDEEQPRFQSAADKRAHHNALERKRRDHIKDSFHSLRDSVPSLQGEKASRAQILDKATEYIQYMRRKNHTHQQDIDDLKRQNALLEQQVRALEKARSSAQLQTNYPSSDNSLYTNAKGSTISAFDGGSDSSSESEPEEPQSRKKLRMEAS

This experiment has as its target MaxL homodimer (Homo sapiens, UniProt P61244 1-160). Briefly: universal protein-binding microarray (PBM); PBS-based mixture, 10 nM His-tagged protein dimer, 2% milk, 200 ng/uL BSA, 50 ng/uL salmon testes DNA, 0.02% TX-100; detection with Alexa 488 anti-His antibody;; high values mean tight binding. The following applies: protein: recombinant; tags: C-terminal His-tag (pET21a); chain copies: 2; dsDNA, one strand shown. The gist of the method: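 Arrays of the 'all 10-mer' universal design (Agilent 4 x 44 K) were exposed to 10 nM His-tagged protein dimer, stained with 10 ng/μL fluorophore-conjugated anti-His antibody and read on a GenePix 4400A to give a fluorescence intensity for each 8-mer. Binding occupancy is each intensity divided by the highest-ranked intensity.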
Regarding CACGTAGG, the binding signal was 0.0797 normalized occupancy.
For AACGCTAG the value was 0.0726 normalized occupancy; for AGCACATC, 0.0841 normalized occupancy.
In the case of ACCACGCA, the binding signal was found to be 0.0954 normalized occupancy.
In the case of TCACTGCA, the binding signal came out at 0.075 normalized occupancy.
TACGCATA: the binding signal is 0.0842 normalized occupancy.
Consider ACGTGAAA, for which the binding signal was 0.097 normalized occupancy.
As for AACGCGCA, the figure is 0.078 normalized occupancy.
As for AACCACAA, the binding signal is 0.0762 normalized occupancy.
Take GAAATAGC: the binding signal was found to be 0.0789 normalized occupancy.
In the case of ACGTGGAT, the binding signal was found to be 0.104 normalized occupancy.
As for TAATTGCA, the figure is 0.0767 normalized occupancy; as for TACTACGA, 0.0764 normalized occupancy; as for CATGCCCA, 0.0953 normalized occupancy.
For ATGACATC the value was 0.0827 normalized occupancy.
Take CGATTGGC: the binding signal is 0.0736 normalized occupancy.
As for AGAGCATC, the binding signal worked out at 0.0755 normalized occupancy.
CAGCATAG: the binding signal was found to be 0.0739 normalized occupancy.
Regarding GATTTAGA, the binding signal turned out to be 0.0724 normalized occupancy.
Regarding CACCACGC, the binding signal came to 0.119 normalized occupancy.
Regarding GATGCCGA, the binding signal stood at 0.0738 normalized occupancy.
AACCCATT: the binding signal stood at 0.0783 normalized occupancy.
As to ACCGTAAC, the binding signal was 0.0752 normalized occupancy.
As for CGGTGGAA, the figure is 0.0725 normalized occupancy.
For the sequence CATGCCGC, the binding signal came out at 0.105 normalized occupancy.
On to TAGGAAAA, for which the binding signal came to 0.0729 normalized occupancy.
With ATCACATC, the binding signal came out at 0.0862 normalized occupancy.
Regarding AAGTGTGC, the binding signal turned out to be 0.0869 normalized occupancy.
As to CGTGCTAA, the binding signal is 0.0881 normalized occupancy.
With ACACGTGG, the binding signal turned out to be 0.852 normalized occupancy.
With CTCCCGAA, the binding signal is 0.0776 normalized occupancy.
As to GAAACGCC, the binding signal was found to be 0.0758 normalized occupancy.
For CTGACTCA the value was 0.0764 normalized occupancy; for CCTTGCGA, 0.0752 normalized occupancy.
For the sequence CAGGCACC, the binding signal stood at 0.0774 normalized occupancy.
For TATCTTAA the value was 0.0728 normalized occupancy; for ACAACGGG, 0.0774 normalized occupancy; for AGGCATCC, 0.0757 normalized occupancy.
For CCTTAACA, the binding signal came out at 0.0794 normalized occupancy.
For CGATTAAG the value was 0.0743 normalized occupancy; for AACCCATA, 0.0815 normalized occupancy; for GTGGAAAA, 0.0879 normalized occupancy.
As for AAGTGGAT, the figure is 0.0727 normalized occupancy; as for GATGATAA, 0.078 normalized occupancy; as for CCCGTAAA, 0.0752 normalized occupancy.
As for CTCGCGTA, the binding signal amounted to 0.0788 normalized occupancy.
As for GTTCGTAA, the figure is 0.0774 normalized occupancy.
Take ACATGGAA: the binding signal stood at 0.0918 normalized occupancy.
For AATTAAGC the value was 0.0756 normalized occupancy; for ACTCGTCA, 0.0793 normalized occupancy.
Turning to GAATGCGC, the binding signal came out at 0.075 normalized occupancy.
For ATGCACGC, the binding signal was 0.111 normalized occupancy.
For ACCACGAG, the binding signal was determined as 0.115 normalized occupancy.
ACCCACGG: the binding signal was 0.0796 normalized occupancy.
Consider ACGCCTCC, for which the binding signal was 0.0771 normalized occupancy.
Consider TACATGGA, for which the binding signal turned out to be 0.0848 normalized occupancy.
Turning to CTATGTAC, the binding signal came out at 0.0847 normalized occupancy.
As for GTGTCGTA, the figure is 0.0815 normalized occupancy; as for GTTACGTA, 0.0751 normalized occupancy.
Turning to CGAGGGCA, the binding signal is 0.0765 normalized occupancy.
As for AAGGTTTA, the binding signal is 0.0757 normalized occupancy.
As for TGCCAGAA, the figure is 0.0775 normalized occupancy; as for CGATATGC, 0.0806 normalized occupancy; as for TCACGTCA, 0.0819 normalized occupancy.
With CCACGCCA, the binding signal is 0.0991 normalized occupancy.
Take ATTCAGCA: the binding signal worked out at 0.0725 normalized occupancy.
For the sequence AAGTGAGG, the binding signal stood at 0.0763 normalized occupancy.
In the case of GGGCGTTA, the binding signal turned out to be 0.0774 normalized occupancy.
GAACACGC: the binding signal is 0.108 normalized occupancy.
As for CGTGTGCA, the figure is 0.0981 normalized occupancy.
In the case of CCCACGCA, the binding signal came to 0.0903 normalized occupancy.
AACGCGTG: the binding signal is 0.123 normalized occupancy.
On to CTACAGAG, for which the binding signal was found to be 0.0735 normalized occupancy.
Take GCAAGGTA: the binding signal amounted to 0.0757 normalized occupancy.
On to TCTCGAAA, for which the binding signal turned out to be 0.0729 normalized occupancy.
In the case of ATGCATTC, the binding signal was 0.0908 normalized occupancy.
Regarding GCAATCAC, the binding signal was found to be 0.0763 normalized occupancy.
As for CTCGTGCA, the binding signal came to 0.1 normalized occupancy.
Take AACAACCA: the binding signal is 0.0769 normalized occupancy.
Regarding AATGTCAA, the binding signal was 0.0742 normalized occupancy.
As for CTAGTGGC, the binding signal was found to be 0.0765 normalized occupancy.
As for CAGCATAA, the figure is 0.0808 normalized occupancy; as for AACATGTG, 0.184 normalized occupancy.
Take ATTGCGAA: the binding signal was determined as 0.074 normalized occupancy.
Turning to CGTGGGAC, the binding signal is 0.096 normalized occupancy.
As to CACGTGAC, the binding signal was found to be 0.464 normalized occupancy.
For the sequence ATCGTGCG, the binding signal amounted to 0.0851 normalized occupancy.
Take TGATAGAA: the binding signal worked out at 0.0854 normalized occupancy.
Consider AAACGTAA, for which the binding signal is 0.0743 normalized occupancy.
On to ACCATTGC, for which the binding signal is 0.0746 normalized occupancy.
For the sequence CCCGTGTA, the binding signal turned out to be 0.0861 normalized occupancy.
With GGAGAACA, the binding signal was 0.0748 normalized occupancy.
TCGTTCCA: the binding signal came out at 0.0775 normalized occupancy.
Turning to AGACGACA, the binding signal stood at 0.0751 normalized occupancy.
Turning to AGGTGATG, the binding signal came to 0.0834 normalized occupancy.
For CTAGCTAC, the binding signal was 0.0765 normalized occupancy.
TTAATGAA: the binding signal is 0.0772 normalized occupancy.
On to GCCCACGC, for which the binding signal is 0.0978 normalized occupancy.
As for CCAAGCTA, the figure is 0.0731 normalized occupancy.
For AATGCACT, the binding signal amounted to 0.0779 normalized occupancy.
In the case of ATGTAGGC, the binding signal worked out at 0.0776 normalized occupancy.
As for TCACACGA, the figure is 0.0859 normalized occupancy; as for CACGTTGA, 0.115 normalized occupancy; as for AACTCACT, 0.0726 normalized occupancy.
As for AGGCTCAT, the binding signal was determined as 0.0751 normalized occupancy.
On to ATTGGCGC, for which the binding signal was 0.0745 normalized occupancy.
For AAACATGA the value was 0.0907 normalized occupancy; for CAATTTGG, 0.0724 normalized occupancy; for AATCATGG, 0.0832 normalized occupancy.
